# HT1080-NT tox = qHTS for induction of synthetic lethality in tumor cells producing 2HG: qHTS for the HT-1080-NT fibrosarcoma cell line. AID 686970, 2013. Potency, µM (top dose mostly 46.1 µM), most hits filed as cytotoxic. 360,000 tested, 1.6% active. HT-1080-NT fibrosarcoma viability, CellTiter-Glo ATP luminescence, 48 h;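 note: NT is the 2HG producing partner of a matched IDH1 knockdown line; nearly all actives have a fitted effect of over 55% in size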
#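 Toxicity toward the 2HG-producing NT line was scored as %Activity, normalised to DMSO and no-cell wells, from CellTiter-Glo luminescence after 48 hours' treatment.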
# TDP1 cell CPT = qHTS for Inhibitors of human tyrosyl-DNA phosphodiesterase 1 (TDP1): qHTS in cells in presence of CPT; chicken DT40 Tdp1-/-;hTDP1 cells + 20 nM CPT, ATP luminescence, 48 h; Potency, µM (highest dose often 46.2 µM), usual class: inhibitors; 420,000 tested, 12% active; note: nearly all actives have a fitted effect of over 55% in size
#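 Cell growth measured by CellTiter-Glo luminescence after a minimum 48 h, 37 C compound exposure with 20 nM CPT in Tdp1-knockout DT40 cells stably expressing hTDP1, seeded 400/well; qHTS titration format.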
# DT40 TDP1 no CPT = qHTS for Inhibitors of human tyrosyl-DNA phosphodiesterase 1 (TDP1): qHTS in cells in absence of CPT; Potency, µM (titrated, usually from 46.2 µM), hits mostly inhibitors; 420,000 tested, 15% active; DT40 Tdp1-/- hTDP1 cells, no CPT, ATP luminescence, 48 h; note: nearly all actives have a fitted effect of over 55% in size
#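 Readout: luminescence from CellTiter-Glo after 30 min in the dark at RT. Cells: DT40 Tdp1-/- with stable hTDP1, 400/well. Exposure: compounds alone, ≥48 hr, 37 °C.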
# IL-1B inflam inh = qHTS for Inhibitors of Inflammasome Signaling: IL-1-beta AlphaLISA Primary Screen; AID 743279, 2014; activity change, % at 57.5 µM; 360,000 tested, 4.7% active; THP-1 LPS/ATP IL-1B secretion, AlphaLISA, 16 h; stronger effect = lower value; in the data active = activity change below about -50%; inconclusive = mostly about -30% to -49%
#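 THP-1 cells pretreated 1 hr with compounds (up to 57.5 uM final), then stimulated with LPS (250 ng/mL final) plus ATP (1.25 mM final); secreted IL-1B measured by AlphaLISA after 16 hr, decreased signal indicating inhibition.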
# uPA surface inh = qHTS for Inhibitors of Cell Surface uPA Generation | cell surface uPA generation assay, qHTS | AID 540303, 2011 | Potency, µM (doses to about 38.3 µM), most hits filed as inhibitors | 330,000 tested, 0.31% active; active = well fitted inhibition curve with a large enough effect; inconclusive = small, poorly fitted or top-dose-only effect; inactive = no such curve, though single readings can be large or run the other way; tested in mouse RAW 264.7 cells; note: nearly all actives have a fitted effect of over 55% in size
# HT1080 IDH1KD tx = qHTS for induction of synthetic lethality in tumor cells producing 2HG: qHTS for the HT-1080-IDH1KD cell line; HT-1080 IDH1 knockdown viability, ATP luminescence, 48 h; Potency, µM (top dose mostly 46.1 µM), most hits filed as cytotoxic; 360,000 tested, 2% active; AID 686971, 2013
#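 After a 2 h attachment period, IDH1KD HT-1080 cells took pin-transferred compound for 48 h at 37 °C; ATP-based luminescence after 10 min room-temperature reagent incubation reported viability.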
# Hits are given with their value; i = inactive; ? = inconclusive; nt = no result shown; [ ] = dose if it differs, or a comment. Sampled rows, rich in hits. Any-hit rate of the full collection: about 19%. Unless noted, calls come from the whole dose curve; as a rule, active = well fitted curve in the direction sought with a large enough effect; inconclusive = small, poorly fitted or top-dose-only effect, or another doubt; inactive = no such curve, though single readings can be large; an effect the other way counts as inactive or inconclusive.
SMILES,HT1080-NT tox,TDP1 cell CPT,DT40 TDP1 no CPT,IL-1B inflam inh,uPA surface inh,HT1080 IDH1KD tx
OCCCn1c(C(CO)Nc2nc(-c3ccc(Cl)cc3)cs2)nc2ccccc21 (stereo not drawn),i,?,16µM,?,i,i
O=C(c1cccc(S(=O)(=O)N2CCOCC2)c1)N(Cc1nnc(-c2ccccc2Cl)o1)C1CC1,i,?,?,i,i,i
COc1cccc(C(NC(C)=O)c2nc(-c3cccc(O)c3)cs2)c1 (stereo not drawn),?,23.1µM,18.4µM,i,nt,i
COc1cccc(OCc2nc3ccccc3n2CCOc2ccc(C)cc2)c1,nt,23µM,16µM,nt,nt,nt
S=c1[nH]cnc2scc(-c3ccc(Cl)cc3)c12,i,?,?,nt,i,?
CC1=NOC(=O)/C1=C/c1ccc(O)cc1,i,?,?,i,i,i
CC(C)CCCN1C(Nc2ccccc2)=NC[C@@H]1Cc1ccccc1,i,?,16.4µM,?,i,i
COC(=O)C1=CN(c2c(C)cc(C)cc2C)C(N)=C(C#N)C1c1ccccc1 (stereo not drawn),i,?,?,i,nt,i
CCOc1ccc(C(C)(C)C)cc1S(=O)(=O)n1nc(C)cc1C,i,?,11µM,i,i,i
O=C(N/N=C/c1cccc(Br)c1)c1ccc(Cn2cc(Br)cn2)o1,?,i,?,-73,i,i
CCO[C@H]1OC(C(=O)N2CCN(Cc3ccccc3)CC2)=C[C@@H](C2CCCCC2)[C@@H]1CCCO,i,9.2µM,9.2µM,-60.2,i,i
Cc1ccc(C)c(N2CCN(CCCNC(=O)c3cnn(-c4ccccc4)c3C3CCN(C(=O)OC(C)(C)C)CC3)CC2)c1,nt,6.51µM,4.61µM,nt,nt,nt
Cc1ccc(F)c(S(=O)(=O)NC(=O)C2(C)CCN2C(=O)CCc2ccccc2)c1 (stereo not drawn),i,i,i,i,nt,i
Cc1ccccc1Cn1nc(C)c(NC(=O)c2cc(-c3ccco3)on2)c1C,i,i,?,i,i,i
O=C(Cc1ccccc1)Nc1nnc2n1CCS2,nt,i,i,nt,nt,nt
Cc1ccc(C(=O)NCc2ccco2)o1,i,i,i,i,i,i
C[C@H]1C(=O)N(C)CCN1C(=O)c1ccc(OC2CCN(CCc3ccccc3)CC2)cc1,i,i,i,i,nt,i
C/C(=N\NC(=O)c1cccnc1)c1ccc(OC2OCCOC2Oc2ccc(/C(C)=N/NC(=O)c3cccnc3)cc2)cc1 (stereo not drawn),i,?,21µM,i,i,i
CNC(=O)c1cc2cc(Br)ccc2s1,i,i,i,i,i,i
Cc1c2cnn(CC(=O)O)c(=O)c2c(C)n1Cc1cccc(Cl)c1,nt,i,i,nt,nt,nt
O=C(NCc1ccc(C(F)(F)F)cc1)c1cccc2c(-c3cccnc3)coc12,?,?,i,i,nt,?
Cn1ncc(Cl)c1C(=O)N1CCN(c2ncccn2)CC1,i,i,i,i,i,i
O=c1c(-c2ccccc2)nc2cncnc2n1Cc1ccc(F)cc1,nt,?,21µM,nt,nt,nt
COc1ccc(-c2cc([C@H]3[C@H]4C=CC[C@@H](C)[C@@H]4C(=O)N3Cc3ccccc3)ccc2F)cc1,?,13µM,15µM,i,i,?
Cc1ccc(S(=O)(=O)Nc2ccc3c(c2)nc(CCN2CCCCC2)n3C)cc1,i,i,?,-92.3,i,?
SMILES,HT1080-NT tox,TDP1 cell CPT,DT40 TDP1 no CPT,IL-1B inflam inh,uPA surface inh,HT1080 IDH1KD tx
O=S(=O)(NCC1CCCN(Cc2ccccc2O)C1)c1cccc2cccnc12 (stereo not drawn),i,i,i,i,i,i
COc1ccc(-c2cc(C(=O)Nc3cccc(O)c3)no2)cc1,i,i,i,i,5.01µM,i
Cc1ccccc1NC1=NC(C)(C)N=C(N)N1,i,i,i,i,i,i
Fc1ccc(-c2csc(Nc3ccccn3)n2)cc1,i,16µM,?,i,?,i
C/C(Cn1nnc2ccccc21)=N\NC(=O)c1cccc(Br)c1,i,i,i,i,i,i
Cc1nnc(SCC(=O)Nc2cc(-c3cc(C)c(C)cc3C)nn2-c2ccccc2)s1,i,20.6µM,11.6µM,i,i,i
CCCCN(CCCC)Cc1cc2ccccc2c2c1COC2,i,13µM,?,i,i,i

# Screening data: PubChem, National Center for Advancing Translational Sciences (NCATS)
